PLK1 PBD inh = PLK1 (human) polo-box domain binding inhibition; P53350; Plk1 PBD binding of FITC phosphopeptide, fluorescence polarization; Potency, µM, for the others: max response, negative = inhibition, usual class: inhibitors; actives 2.8% (n = 360,000); also: series mostly up to about 57 µM; % is scaled to controls: 0 for no effect and ±100 for the full control effect; nearly all actives have a fitted effect of over 65% in size
L3MBTL1 inh = L3MBTL1 (human) inhibition; Q9Y468; AlphaScreen L3MBTL1–H3K9me1 peptide binding; Potency, µM (doses to about 57.1 µM), for the others: at the highest dose activity, negative = inhibition, usual class: inhibitors; actives 0.66% (n = 230,000); AID 485360; also: % is scaled to controls: 0 for no effect and ±100 for the full control effect; nearly all actives have a fitted effect of over 60% in size
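First, the protein-peptide complex forms for 30 min at room temperature (L3MBTL1 50 nM, biotinylated H3K9me1 peptide 75 nM). Next, compounds are pin-transferred and incubated 30 min. Finally, AlphaScreen beads are added and read after 30 min.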
VDR inhibitor = vitamin D3 receptor (human) inhibition; Potency, µM, inactives show max response, negative = inhibition, hits mostly inhibitors; P11473; actives 0.93% (n = 400,000); AID 504847; VDR-SRC2-3 peptide fluorescence polarization, 2 h; also: % is scaled to controls: 0 for no effect and ±100 for the full control effect
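After 23 nl compound addition and a short centrifugation, plates sat for 2 hours at ambient temperature; polarization of fluorescence then indicated loss of VDR binding to peptide SRC2-3.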
HP1b binding inh = HP1-beta chromodomain-methylated histone interaction inhibition. actives 0.56% (n = 390,000). Potency, µM (titrated, usually from 114 µM), without a hit: at the top dose activity change, negative = inhibition, usual class: inhibitors. AID 540317. AlphaScreen HP1-beta / biotin-H3K9me3 peptide binding; also: nearly all actives have a fitted effect of over 70% in size
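Compound inhibition of the preformed complex between 50 nM HP1-beta and 50 nM biotinylated H3K9me3 peptide was read by AlphaScreen. Buffer was PBS pH 7.4 with 0.01% Tween-20. Incubations ran 30 min at room temperature, with 10 ug/mL donor/acceptor beads.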
JMJD2A Tudor inh = JMJD2A Tudor domain (human) inhibition; O75164; AlphaScreen JMJD2A-Tudor / H3K4me3 peptide binding; Potency, µM (highest dose often 114 µM), for inactives: at the top dose activity change, negative = inhibition, hits mostly inhibitors; actives 4.4% (n = 390,000); AID 504339; also: % is scaled to controls: 0 for no effect and ±100 for the full control effect; nearly all actives have a fitted effect of over 50% in size
BAZ2B block = BAZ2B (human) inhibition. actives 4.4% (n = 360,000). Q9UIF8. Potency, µM (top dose mostly 114 µM), for inactives: top-dose activity change, negative = inhibition, hits mostly inhibitors. AlphaScreen BAZ2B-H3K14Ac peptide displacement; also: % is scaled to controls: 0 for no effect and ±100 for the full control effect; nearly all actives have a fitted effect of over 60% in size
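AlphaScreen luminescence quantifies BAZ2B engagement of H3K14Ac peptide; the protein and biotinylated peptide are both at 50 nM final, buffer PBS pH 7.4 with 0.01% Tween-20, all steps at room temperature.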
* = called active by the depositor; u = inconclusive; x = not tested or not shown; ! = not active in a repeat; [ ] = another dose, or the depositor's remark. An excerpt weighted towards active compounds, which were near 6.9% of everything screened. Calls follow the shape of the dose curve; as a rule, active = well fitted curve in the direction sought with a large enough effect; inconclusive = small, poorly fitted or top-dose-only effect, or another doubt; inactive = no such curve, though single readings can be large; an effect the other way counts as inactive or inconclusive. Potency is read from the fitted curve at half-maximal effect.

SMILES	PLK1 PBD inh	L3MBTL1 inh	VDR inhibitor	HP1b binding inh	JMJD2A Tudor inh	BAZ2B block
CCN(C(=O)c1ccc2c(SCC(=O)O)c3c(nc2c1)CCC3)c1cc(Cl)ccc1OC	-11.8%	x	u	41.7%	-19.4%	-12.5%
COc1cc(C(c2c(C)[nH][nH]c2=O)c2c(C)[nH][nH]c2=O)cc(Br)c1OC	26.7µM*	-3.2%	u	20.5%	-22.4%	-35.0%
CCOc1cc(C(c2c(C)[nH][nH]c2=O)c2c(C)[nH][nH]c2=O)cc([N+](=O)[O-])c1O	-11.5%	x	-12.8%	-14.3%	-24.5%	-34.5%
Cc1ccc(/C=C/C(=O)O)cc1S(=O)(=O)Nc1ccccc1C(=O)O	-24.6%	u	-0.8%	7.0%	2.3%[11.4 µM]	u
CCn1c(C)c(C)c2cc(C(=O)N3CCN(c4ccccc4)CC3)ccc21	0.4%	x	4.6%	u	44.7µM*	28.2µM*
CC(=O)c1ccc(NS(=O)(=O)c2ccc(N)cc2)cc1	29.9µM*	-7.3%	u	u	-27.0%[57.1 µM]	-15.4%
O=C(O)c1cccc2[nH]c(C(F)(F)F)nc12	6.1%	8.7%	-11.2%	-8.0%	31.6µM*	56.2µM*
Cc1ccc(N2CC(NC(=O)c3ccccc3Br)CC2=O)cc1 (stereo not drawn)	x	x	-4.9%	30.3%	-0.3%	1.7%
CCc1ccccc1NC(=O)CSc1nc2ncccc2o1	x	x	3.2%	17.7%	-10.3%	1.1%
COc1cc(/C=N/N=C2/SCC(=O)N2c2ccc(O)cc2)ccc1O	2.99µM*	x	17.8µM*	-10.4%	8.91µM*	-9.8%
Nc1ccc2nc(-c3ccc(Cl)cc3)[nH]c2c1	0.4%	x	1.5%	18.1%	u	-28.9%
Cc1ccc(NC(=O)CN2CCOCC2)cc1S(=O)(=O)N1CCCCC1	5.0%	36.1%	-17.4%	31.3%	-8.2%	x
CCCCCCc1cc2cc(-c3nnc(-c4cccc(Cl)c4)o3)c(=O)oc2cc1O	x	x	-14.8%	28.5%	3.3%	15.5%
O=C(NCC1CCCO1)c1ccc2c(=O)n(CC3CCCO3)c(=S)[nH]c2c1 (stereo not drawn)	-6.3%	x	-11.8%	28.7%	7.94µM*	u
CCOc1cc(C(c2c(O)nc(SC)[nH]c2=O)c2c(O)nc(SC)[nH]c2=O)ccc1O	11.9µM*	x	u	-12.2%	u	x
CCCCN(C(=O)NC(=O)C1=C(N2CCOCC2)/C(=C/c2ccccc2)CC1)S(C)(=O)=O	33.6µM*!	4.6%	-8.7%	13.5%	-25.8%	-7.8%
O=C(CSc1ccc(F)cc1)NCCc1ccc(Cl)cc1	-9.2%	x	-5.0%	15.6%	5.5%	1.6%
COc1ccc(OC)c(-n2c(Cn3c(-c4ccccn4)nc4ccccc43)n[nH]c2=S)c1	-23.0%	4.5%	-22.0%	u	7.94µM*	u
c1cn(-c2cc(-c3ccc4c(c3)OCO4)ncn2)cn1	x	x	64.2%	x	x	x
COc1cccc(C(=O)NC(=S)Nc2ccc(N3CCCC3)cc2)c1	-10.1%	u	12.4%	u	39.8µM*	12.6µM*
COc1ccc(/C=C2\SC(=S)N(CCCC(=O)Nc3ccc(C(=O)O)cc3)C2=O)cc1OC	7.7%	x	-1.2%	-9.7%	u	50.1µM*
CCCCN(C)C(=O)C1CCN(Cc2ccc(OCc3ccccc3)cc2)CC1	-5.9%	11.5%	-13.0%	-51.2%	3.55µM*	u
NC(=O)c1cccc(-c2ccnc3c2CC(C(=O)NCc2ccccc2)O3)c1 (stereo not drawn)	-6.2%	x	x	x	x	x
COc1cccc(N2CCN(C(=O)c3ccc4nc(N5CCCCC5)sc4c3)CC2)c1	-8.6%	x	-6.9%	-10.0%	u	-5.6%
CN(C)c1ccc(C(O)Cc2nc3ccccc3n2C)cc1 (stereo not drawn)	2.6%	-4.3%	4.1%	22.7%	-11.6%	-31.3%
COc1cc(NC(=O)Nc2ccccc2)c(OC)cc1NC(=O)CN1CCCCC1	3.2%	x	5.5%	u	39.8µM*	50.1µM*
CCOC(=O)c1c(C)[nH]c(C)c1S(=O)(=O)N1CCN(c2ccc(F)cc2)CC1	-3.8%	x	9.8%	40.6%	3.9%	70.8µM*
